Our source for the growth inhibition values is PubChem BioAssay (NCI).

Experiment [1] is described as follows: NCI Yeast Anticancer Drug Screen. Data for the rad50 strain (AID 155).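 Note: 0% = growth of vehicle-only cultures of the same strain.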 The settings on record: S. cerevisiae rad50 strain growth inhibition, hits give high values. In outline:
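Genetically altered yeast (DNA repair pathway); compound treatment; growth inhibition vs vehicle ctrl.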

The nature of experiment [2]: NCI Yeast Anticancer Drug Screen. Data for the mec2-1 strain (AID 157). The settings on record: S. cerevisiae mec2-1 strain, hits give high values. In outline:
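Readout is yeast growth inhibition, normalised to vehicle-treated controls, in the mec2-1 strain exposed to compound.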

A short description of experiment [3]: NCI Yeast Anticancer Drug Screen. Data for the sgs1 mgt1 strain (AID 161).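 Note: 0% = growth of cultures given vehicle only.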 The settings on record: S. cerevisiae sgs1 mgt1 strain, hits give high values. In outline:
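Percent growth inhibition was derived by comparing compound-exposed mutant yeast with vehicle-exposed cultures. The strain carries alterations in DNA damage repair.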

The nature of experiment [4]: NCI Yeast Anticancer Drug Screen. Data for the cln2 rad14 strain (AID 165).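 Note: 0% = growth equal to vehicle treated cultures.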 The settings on record: S. cerevisiae cln2 rad14 strain, hits give high values. In outline:
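Relative to vehicle controls, growth inhibition of compound-treated cln2 rad14 yeast was recorded.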

A short description of experiment [5]: NCI Yeast Anticancer Drug Screen. Data for the bub3 strain (AID 167). As to conditions: S. cerevisiae bub3 mutant strain, hits give high values. An outline of the steps: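 Yeast carrying a defined mutation is treated with each compound, and growth is compared with that of vehicle-exposed cells to give inhibition.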
A short description of experiment [6]: NCI Yeast Anticancer Drug Screen. Data for the mlh1 rad18 strain (AID 175). As to conditions: S. cerevisiae mlh1 rad18 strain growth inhibition, hits give high values. In outline:
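Test agents were incubated with a yeast strain of defined genotype (DNA damage repair defect). Inhibition of growth was derived by comparison with vehicle-exposed cultures.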

Where [7] appears, read: at 5.0 µM (retest, dose inferred, filed as 0.5).
Where [8] appears, read: at 50.0 µM (retest, dose inferred, filed as 5.0).

About 79,000 compounds went through this panel and 15% of them were active in at least one assay; those are over-represented in the sample as a whole. A number with no mark means an inactive call. Active and inactive are the calls of the source. Cut-off read from the data, not from the text of the source: active = growth inhibition above about 70%; inactive = the rest.

For `Cc1cc(C)[nH]c(=S)n1.[Pt]`, the growth inhibition in experiment [1] (setting [7]) is -1%; in experiment [1] (setting [8]), -9%; in experiment [1] (at 50.0 µM) it was 8.7%; in experiment [2] (setting [7]), 0%; in experiment [2] (setting [8]), -3%; in experiment [2] (at 50.0 µM), 35.2%. Besides, the growth inhibition was -2% in experiment [3] (setting [7]); -5% in experiment [3] (setting [8]); 12.2% in experiment [3] (at 50.0 µM); 2% in experiment [4] (setting [7]); 7% in experiment [4] (setting [8]); 81.3% (active) in experiment [4] (at 50.0 µM). Besides, the growth inhibition in experiment [5] (setting [7]) is 2%; in experiment [5] (setting [8]), -2%; in experiment [5] (at 50.0 µM) it was 21.9%; in experiment [6] (setting [7]), -2%; in experiment [6] (setting [8]) it was -7%; in experiment [6] (at 50.0 µM), 0.5%.

In the case of `Cc1nc(N)sc1N=Nc1cc(Cl)c([N+](=O)[O-])cc1Cl`, the growth inhibition in experiment [1] (setting [7]) is -4%; in experiment [1] (setting [8]), 26%; in experiment [1] (at 50.0 µM), 38%; in experiment [2] (setting [7]) it was -7%; in experiment [2] (setting [8]) it was 33%; in experiment [2] (at 50.0 µM), 39.5%. The growth inhibition was 4% in experiment [3] (setting [7]); 77% (active) in experiment [3] (setting [8]); 70.2% (active) in experiment [3] (at 50.0 µM); 4% in experiment [4] (setting [7]); 2% in experiment [4] (setting [8]); 35.1% in experiment [4] (at 50.0 µM). The growth inhibition in experiment [5] (setting [7]) is 4%; in experiment [5] (setting [8]) it was 7%; in experiment [5] (at 50.0 µM) it was 47.5%; in experiment [6] (setting [7]) it was 11%; in experiment [6] (setting [8]), 78% (active); in experiment [6] (at 50.0 µM) it was 78.1% (active).

As for `Cc1cccc2c1C(=O)N(CC[P+](c1ccccc1)(c1ccccc1)c1ccccc1)C2=O`, the growth inhibition was 77% (active) in experiment [1] (setting [7]); 85% (active) in experiment [1] (setting [8]); 58.1% in experiment [1] (at 50.0 µM); 58% in experiment [2] (setting [7]); 87% (active) in experiment [2] (setting [8]); 70.3% (active) in experiment [2] (at 50.0 µM). The growth inhibition was 70% (active) in experiment [3] (setting [7]); 93% (active) in experiment [3] (setting [8]); 61.9% in experiment [3] (at 50.0 µM); 58% in experiment [4] (setting [7]); 91% (active) in experiment [4] (setting [8]); 35.3% in experiment [4] (at 50.0 µM). The growth inhibition in experiment [5] (setting [7]) was 80% (active); in experiment [5] (setting [8]) it was 95% (active); in experiment [5] (at 50.0 µM), 70.5% (active); in experiment [6] (setting [7]), 64%; in experiment [6] (setting [8]) it was 86% (active); in experiment [6] (at 50.0 µM), 67.9%.

As for `NC(=O)c1cccn1Cc1ccccc1SSc1ccccc1Cn1cccc1C(N)=O`, the growth inhibition is 32% in experiment [1] (setting [7]); 98% (active) in experiment [1] (setting [8]); 89.5% (active) in experiment [1] (at 50.0 µM); 31% in experiment [2] (setting [7]); 99% (active) in experiment [2] (setting [8]); 95.7% (active) in experiment [2] (at 50.0 µM). Also, the growth inhibition in experiment [3] (setting [7]) was 47%; in experiment [3] (setting [8]), 99% (active); in experiment [3] (at 50.0 µM), 94.2% (active); in experiment [4] (setting [7]), 16%; in experiment [4] (setting [8]) it was 98% (active); in experiment [4] (at 50.0 µM) it was 90.9% (active). Further, the growth inhibition was 24% in experiment [5] (setting [7]); 99% (active) in experiment [5] (setting [8]); 92.8% (active) in experiment [5] (at 50.0 µM); 21% in experiment [6] (setting [7]); 98% (active) in experiment [6] (setting [8]); 94.4% (active) in experiment [6] (at 50.0 µM).

Take `Cc1cn(C2CC(Br)C(COC(c3ccccc3)(c3ccccc3)c3ccccc3)O2)c(=O)[nH]c1=O` (stereo not given): the growth inhibition in experiment [1] (setting [7]) was 10%; in experiment [1] (setting [8]), 97% (active); in experiment [1] (at 50.0 µM) it was 97.6% (active); in experiment [2] (setting [7]) it was 6%; in experiment [2] (setting [8]), 99% (active); in experiment [2] (at 50.0 µM), 98.3% (active). The growth inhibition in experiment [3] (setting [7]) is 8%; in experiment [3] (setting [8]) it was 33%; in experiment [3] (at 50.0 µM), 98.2% (active); in experiment [4] (setting [7]) it was 2%; in experiment [4] (setting [8]) it was 97% (active); in experiment [4] (at 50.0 µM), 96.8% (active). Further, the growth inhibition was 6% in experiment [5] (setting [7]); 99% (active) in experiment [5] (setting [8]); 96.2% (active) in experiment [5] (at 50.0 µM); 8% in experiment [6] (setting [7]); 98% (active) in experiment [6] (setting [8]); 97.9% (active) in experiment [6] (at 50.0 µM).

For `C/C(=N\OC(=O)c1ccccc1)[N+](=O)[O-]`, the growth inhibition is -50% in experiment [1] (setting [7]); 98% (active) in experiment [1] (setting [8]); 88.1% (active) in experiment [1] (at 50.0 µM); -6% in experiment [2] (setting [7]); 100% (active) in experiment [2] (setting [8]); 77.8% (active) in experiment [2] (at 50.0 µM). The growth inhibition is -11% in experiment [3] (setting [7]); 99% (active) in experiment [3] (setting [8]); 72% (active) in experiment [3] (at 50.0 µM); -27% in experiment [4] (setting [7]); 99% (active) in experiment [4] (setting [8]); 81.8% (active) in experiment [4] (at 50.0 µM). Further, the growth inhibition in experiment [5] (setting [7]) is -61%; in experiment [5] (setting [8]), 85% (active); in experiment [5] (at 50.0 µM), 56.9%; in experiment [6] (setting [7]), -54%; in experiment [6] (setting [8]), 98% (active); in experiment [6] (at 50.0 µM) it was 65.4%.

With `CCCCCCCCCCCCNC(=O)c1cc[n+](Cc2ccc(Cl)c(Cl)c2)cc1`, the growth inhibition in experiment [1] (setting [7]) is 99% (active); in experiment [1] (setting [8]), 98% (active); in experiment [1] (at 50.0 µM), 99.3% (active); in experiment [2] (setting [7]), 100% (active); in experiment [2] (setting [8]) it was 97% (active); in experiment [2] (at 50.0 µM), 99.2% (active). Also, the growth inhibition is 100% (active) in experiment [3] (setting [7]); 98% (active) in experiment [3] (setting [8]); 99.1% (active) in experiment [3] (at 50.0 µM); 88% (active) in experiment [4] (setting [7]); 98% (active) in experiment [4] (setting [8]); 97.8% (active) in experiment [4] (at 50.0 µM). In addition, the growth inhibition in experiment [5] (setting [7]) was 98% (active); in experiment [5] (setting [8]) it was 98% (active); in experiment [5] (at 50.0 µM) it was 98.8% (active); in experiment [6] (setting [7]) it was 99% (active); in experiment [6] (setting [8]) it was 99% (active); in experiment [6] (at 50.0 µM), 99% (active).

For `CC(C)C1=CC(=O)C2=C(CCC3C(C)(C(=O)O)CCC[C@]23C)C1=O` (stereo not given in full), the growth inhibition in experiment [1] (setting [7]) was 7%; in experiment [1] (setting [8]), 99% (active); in experiment [1] (at 50.0 µM) it was 92.2% (active); in experiment [2] (setting [7]), 28%; in experiment [2] (setting [8]), 99% (active); in experiment [2] (at 50.0 µM) it was 93% (active). Further, the growth inhibition was 20% in experiment [3] (setting [7]); 99% (active) in experiment [3] (setting [8]); 93.2% (active) in experiment [3] (at 50.0 µM); 15% in experiment [4] (setting [7]); 99% (active) in experiment [4] (setting [8]); 90.7% (active) in experiment [4] (at 50.0 µM). In addition, the growth inhibition in experiment [5] (setting [7]) is 54%; in experiment [5] (setting [8]), 98% (active); in experiment [5] (at 50.0 µM), 92.3% (active); in experiment [6] (setting [7]) it was 21%; in experiment [6] (setting [8]), 99% (active); in experiment [6] (at 50.0 µM), 91.7% (active).

As for `O=C(CC(O)(C(F)(F)F)C(F)(F)F)C(c1ccccc1)C(O)(C(F)(F)F)C(F)(F)F` (stereo not given), the growth inhibition in experiment [1] (setting [7]) was 6%; in experiment [1] (setting [8]) it was 82% (active); in experiment [1] (at 50.0 µM), 71.8% (active); in experiment [2] (setting [7]), 13%; in experiment [2] (setting [8]), 79% (active); in experiment [2] (at 50.0 µM), 91.5% (active). For the same compound, the growth inhibition in experiment [3] (setting [7]) is -3%; in experiment [3] (setting [8]), 86% (active); in experiment [3] (at 50.0 µM), 84.2% (active); in experiment [4] (setting [7]), 13%; in experiment [4] (setting [8]) it was 92% (active); in experiment [4] (at 50.0 µM), 90.5% (active). Further, the growth inhibition in experiment [5] (setting [7]) was -14%; in experiment [5] (setting [8]), 41%; in experiment [5] (at 50.0 µM), 83.2% (active); in experiment [6] (setting [7]), 5%; in experiment [6] (setting [8]), 93% (active); in experiment [6] (at 50.0 µM) it was 93.6% (active).

Take `COc1cc(C(c2cc3c(cc2OC(C)=O)OCO3)C(C)C(C)=O)cc(OC)c1OC` (stereo not given): the growth inhibition in experiment [1] (setting [7]) is 3%; in experiment [1] (setting [8]) it was 84% (active); in experiment [1] (at 50.0 µM) it was -8.35%; in experiment [2] (setting [7]) it was 4%; in experiment [2] (setting [8]) it was 66%; in experiment [2] (at 50.0 µM), 13.8%. The growth inhibition is 5% in experiment [3] (setting [7]); 95% (active) in experiment [3] (setting [8]); 0.1% in experiment [3] (at 50.0 µM); 7% in experiment [4] (setting [7]); 49% in experiment [4] (setting [8]); 51.2% in experiment [4] (at 50.0 µM). For the same compound, the growth inhibition in experiment [5] (setting [7]) was 1%; in experiment [5] (setting [8]), 40%; in experiment [5] (at 50.0 µM), -1.75%; in experiment [6] (setting [7]), 1%; in experiment [6] (setting [8]), 38%; in experiment [6] (at 50.0 µM), 29.1%.
